How the values were obtained:
Experiment in all cases: SPOT peptide array binding signal intensity (averaged, normalized) (arbitrary units (background-subtracted, floor 0; scale differs between SH3 domains)); higher = stronger binding of the SH3 domain to the peptide
CaNbp2 = molecular target: CaNbp2
Method in brief: (§1)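 Four yeast species supplied the SH3 domains, which were expressed as GST fusions in E. coli BL21(DE3) and purified on glutathione Sepharose. Incubation with cellulose membranes carrying synthetic 15-mer peptides, cysteines exchanged for serines, ran overnight at 4°C at 10 μg/ml in TBS-based blocking buffer. Binding signal is reported as normalized, background-subtracted spot intensity averaged over replicates, in arbitrary units not shared between domains.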

CaRvs167 = molecular target: CaRvs167
Method in brief: as §1

CaRvs167-3 = molecular target: CaRvs167-3
Method in brief: as §1

CaSho1 = molecular target: CaSho1
Method in brief: as §1

CaSla1-D1-D2 = molecular target: CaSla1-D1-D2
Method in brief: as §1

CaSla1-D3 = molecular target: CaSla1-D3
Method in brief: as §1

ScAbp1 = molecular target: ScAbp1
Method in brief: as §1

ScBbc1 = molecular target: ScBbc1
Method in brief: as §1

ScBem1-D1 = molecular target: ScBem1-D1
Method in brief: as §1

ScBzz1-D1 = molecular target: ScBzz1-D1
Method in brief: as §1

ScBzz1-D2 = molecular target: ScBzz1-D2
Method in brief: as §1

ScCyk3 = molecular target: ScCyk3
Method in brief: as §1

ScFus1 = molecular target: ScFus1
Method in brief: as §1

ScHof1 = molecular target: ScHof1
Method in brief: as §1

ScHse1 = molecular target: ScHse1
Method in brief: as §1

ScLsb1 = molecular target: ScLsb1
Method in brief: as §1

ScLsb2 = molecular target: ScLsb2
Method in brief: as §1

ScLsb3 = molecular target: ScLsb3
Method in brief: as §1

ScLsb4 = molecular target: ScLsb4
Method in brief: as §1

ScMyo3 = molecular target: ScMyo3
Method in brief: as §1

ScMyo5 = molecular target: ScMyo5
Method in brief: as §1

ScNbp2 = molecular target: ScNbp2
Method in brief: as §1

ScPex13 = molecular target: ScPex13
Method in brief: as §1

ScRvs167 = molecular target: ScRvs167
Method in brief: as §1

ScSho1 = molecular target: ScSho1
Method in brief: as §1

ScSla1-D1-D2 = molecular target: ScSla1-D1-D2
Method in brief: as §1

ScSla1-D3 = molecular target: ScSla1-D3
Method in brief: as §1

SpAbp1-D1 = molecular target: SpAbp1-D1
Method in brief: as §1

SpBbc1 = molecular target: SpBbc1
Method in brief: as §1

SpBzz1-D1 = molecular target: SpBzz1-D1
Method in brief: as §1

SpBzz1-D2 = molecular target: SpBzz1-D2
Method in brief: as §1

SpCyk3 = molecular target: SpCyk3
Method in brief: as §1

SpHof1 = molecular target: SpHof1
Method in brief: as §1

SpHof1-2 = molecular target: SpHof1-2
Method in brief: as §1

SpHof1-3 = molecular target: SpHof1-3
Method in brief: as §1

SpHse1 = molecular target: SpHse1
Method in brief: as §1

SpLsb1 = molecular target: SpLsb1
Method in brief: as §1

SpLsb4 = molecular target: SpLsb4
Method in brief: as §1

SpMyo1 = molecular target: SpMyo1
Method in brief: as §1

SpNbp2 = molecular target: SpNbp2
Method in brief: as §1

SpPex13 = molecular target: SpPex13
Method in brief: as §1

SpRvs167 = molecular target: SpRvs167
Method in brief: as §1

SpSla1-D1-D2 = molecular target: SpSla1-D1-D2
Method in brief: as §1

SpSla1-D3 = molecular target: SpSla1-D3
Method in brief: as §1

AgAbp1 = molecular target: AgAbp1
Method in brief: as §1

AgBbc1 = molecular target: AgBbc1
Method in brief: as §1

AgBem1-D1 = molecular target: AgBem1-D1
Method in brief: as §1

AgBzz1-D1 = molecular target: AgBzz1-D1
Method in brief: as §1

AgBzz1-D2 = molecular target: AgBzz1-D2
Method in brief: as §1

AgCyk3 = molecular target: AgCyk3
Method in brief: as §1

AgFus1 = molecular target: AgFus1
Method in brief: as §1

AgHof1 = molecular target: AgHof1
Method in brief: as §1

AgHse1 = molecular target: AgHse1
Method in brief: as §1

AgLsb1 = molecular target: AgLsb1
Method in brief: as §1

AgLsb4 = molecular target: AgLsb4
Method in brief: as §1

AgMyo5 = molecular target: AgMyo5
Method in brief: as §1

AgNbp2 = molecular target: AgNbp2
Method in brief: as §1

AgRvs167 = molecular target: AgRvs167
Method in brief: as §1

AgSho1 = molecular target: AgSho1
Method in brief: as §1

AgSla1-D1-D2 = molecular target: AgSla1-D1-D2
Method in brief: as §1

AgSla1-D3 = molecular target: AgSla1-D3
Method in brief: as §1

CaAbp1-D1 = molecular target: CaAbp1-D1
Method in brief: as §1

CaAbp1-D2 = molecular target: CaAbp1-D2
Method in brief: as §1

CaBbc1 = molecular target: CaBbc1
Method in brief: as §1

CaBem1-D1 = molecular target: CaBem1-D1
Method in brief: as §1

CaBzz1-D1 = molecular target: CaBzz1-D1
Method in brief: as §1

CaBzz1-D2 = molecular target: CaBzz1-D2
Method in brief: as §1

CaCyk3 = molecular target: CaCyk3
Method in brief: as §1

CaFus1 = molecular target: CaFus1
Method in brief: as §1

CaHof1 = molecular target: CaHof1
Method in brief: as §1

CaHse1 = molecular target: CaHse1
Method in brief: as §1

CaLsb1 = molecular target: CaLsb1
Method in brief: as §1

CaLsb4 = molecular target: CaLsb4
Method in brief: as §1

CaMyo5 = molecular target: CaMyo5
Method in brief: as §1

B1: unnamed (peptide)
chain: LFMKGTPEFPKSGFS
- SPOT peptide array binding signal intensity (CaNbp2): 611
- SPOT peptide array binding signal intensity (CaRvs167): 75
- SPOT peptide array binding signal intensity (CaRvs167-3): 1.5
- SPOT peptide array binding signal intensity (CaSho1): 1200
- SPOT peptide array binding signal intensity (CaSla1-D1-D2): 90
- SPOT peptide array binding signal intensity (CaSla1-D3): 289
- SPOT peptide array binding signal intensity (ScAbp1): 6.5
- SPOT peptide array binding signal intensity (ScBbc1): ≤ 0
- SPOT peptide array binding signal intensity (ScBem1-D1): 16
- SPOT peptide array binding signal intensity (ScBzz1-D1): 20.5
- SPOT peptide array binding signal intensity (ScBzz1-D2): 11.5
- SPOT peptide array binding signal intensity (ScCyk3): 1
- SPOT peptide array binding signal intensity (ScFus1): 738
- SPOT peptide array binding signal intensity (ScHof1): ≤ 0
- SPOT peptide array binding signal intensity (ScHse1): 17.5
- SPOT peptide array binding signal intensity (ScLsb1): 19
- SPOT peptide array binding signal intensity (ScLsb2): ≤ 0
- SPOT peptide array binding signal intensity (ScLsb3): 197
- SPOT peptide array binding signal intensity (ScLsb4): 92.5
- SPOT peptide array binding signal intensity (ScMyo3): 21
- SPOT peptide array binding signal intensity (ScMyo5): 2
- SPOT peptide array binding signal intensity (ScNbp2): 212
- SPOT peptide array binding signal intensity (ScPex13): 394
- SPOT peptide array binding signal intensity (ScRvs167): 32
- SPOT peptide array binding signal intensity (ScSho1): 658
- SPOT peptide array binding signal intensity (ScSla1-D1-D2): 176
- SPOT peptide array binding signal intensity (ScSla1-D3): 490
- SPOT peptide array binding signal intensity (SpAbp1-D1): 52.5
- SPOT peptide array binding signal intensity (SpBbc1): ≤ 0
- SPOT peptide array binding signal intensity (SpBzz1-D1): 140
- SPOT peptide array binding signal intensity (SpBzz1-D2): 16.5
- SPOT peptide array binding signal intensity (SpCyk3): ≤ 0
- SPOT peptide array binding signal intensity (SpHof1): 19
- SPOT peptide array binding signal intensity (SpHof1-2): 18.8
- SPOT peptide array binding signal intensity (SpHof1-3): 78
- SPOT peptide array binding signal intensity (SpHse1): 335
- SPOT peptide array binding signal intensity (SpLsb1): ≤ 0
- SPOT peptide array binding signal intensity (SpLsb4): 629
- SPOT peptide array binding signal intensity (SpMyo1): 22.8
- SPOT peptide array binding signal intensity (SpNbp2): 100
- SPOT peptide array binding signal intensity (SpPex13): 28
- SPOT peptide array binding signal intensity (SpRvs167): 30.8
- SPOT peptide array binding signal intensity (SpSla1-D1-D2): 8
- SPOT peptide array binding signal intensity (SpSla1-D3): 253

B2: unnamed (peptide)
chain: AIPPPVPNRPGGTTN
- SPOT peptide array binding signal intensity (AgAbp1): ≤ 0
- SPOT peptide array binding signal intensity (AgBbc1): 1380
- SPOT peptide array binding signal intensity (AgBem1-D1): ≤ 0
- SPOT peptide array binding signal intensity (AgBzz1-D1): 61
- SPOT peptide array binding signal intensity (AgBzz1-D2): ≤ 0
- SPOT peptide array binding signal intensity (AgCyk3): ≤ 0
- SPOT peptide array binding signal intensity (AgFus1): ≤ 0
- SPOT peptide array binding signal intensity (AgHof1): ≤ 0
- SPOT peptide array binding signal intensity (AgHse1): 13
- SPOT peptide array binding signal intensity (AgLsb1): 373
- SPOT peptide array binding signal intensity (AgLsb4): 1024
- SPOT peptide array binding signal intensity (AgMyo5): 3.5
- SPOT peptide array binding signal intensity (AgNbp2): ≤ 0
- SPOT peptide array binding signal intensity (AgRvs167): 269
- SPOT peptide array binding signal intensity (AgSho1): ≤ 0
- SPOT peptide array binding signal intensity (AgSla1-D1-D2): ≤ 0
- SPOT peptide array binding signal intensity (AgSla1-D3): ≤ 0
- SPOT peptide array binding signal intensity (CaAbp1-D1): ≤ 0
- SPOT peptide array binding signal intensity (CaAbp1-D2): ≤ 0
- SPOT peptide array binding signal intensity (CaBbc1): 2040
- SPOT peptide array binding signal intensity (CaBem1-D1): 0.5
- SPOT peptide array binding signal intensity (CaBzz1-D1): 570
- SPOT peptide array binding signal intensity (CaBzz1-D2): 79
- SPOT peptide array binding signal intensity (CaCyk3): 192
- SPOT peptide array binding signal intensity (CaFus1): ≤ 0
- SPOT peptide array binding signal intensity (CaHof1): 0.5
- SPOT peptide array binding signal intensity (CaHse1): 1.75
- SPOT peptide array binding signal intensity (CaLsb1): 1
- SPOT peptide array binding signal intensity (CaLsb4): 2490
- SPOT peptide array binding signal intensity (CaMyo5): ≤ 0
- SPOT peptide array binding signal intensity (CaNbp2): 1
- SPOT peptide array binding signal intensity (CaRvs167): 1180
- SPOT peptide array binding signal intensity (CaRvs167-3): 1.25
- SPOT peptide array binding signal intensity (CaSho1): 7
- SPOT peptide array binding signal intensity (CaSla1-D1-D2): ≤ 0
- SPOT peptide array binding signal intensity (CaSla1-D3): ≤ 0
- SPOT peptide array binding signal intensity (ScAbp1): ≤ 0
- SPOT peptide array binding signal intensity (ScBbc1): 515
- SPOT peptide array binding signal intensity (ScBem1-D1): ≤ 0
- SPOT peptide array binding signal intensity (ScBzz1-D1): 5
- SPOT peptide array binding signal intensity (ScBzz1-D2): 1.5
- SPOT peptide array binding signal intensity (ScCyk3): ≤ 0
- SPOT peptide array binding signal intensity (ScFus1): ≤ 0
- SPOT peptide array binding signal intensity (ScHof1): 3
- SPOT peptide array binding signal intensity (ScHse1): 8
- SPOT peptide array binding signal intensity (ScLsb1): 1120
- SPOT peptide array binding signal intensity (ScLsb2): 302
- SPOT peptide array binding signal intensity (ScLsb3): 1950
- SPOT peptide array binding signal intensity (ScLsb4): 857
- SPOT peptide array binding signal intensity (ScMyo3): 26
- SPOT peptide array binding signal intensity (ScMyo5): 1.75
- SPOT peptide array binding signal intensity (ScNbp2): 15
- SPOT peptide array binding signal intensity (ScPex13): 858
- SPOT peptide array binding signal intensity (ScRvs167): 1860
- SPOT peptide array binding signal intensity (ScSho1): ≤ 0
- SPOT peptide array binding signal intensity (ScSla1-D1-D2): 13.5
- SPOT peptide array binding signal intensity (ScSla1-D3): ≤ 0
- SPOT peptide array binding signal intensity (SpAbp1-D1): ≤ 0
- SPOT peptide array binding signal intensity (SpBbc1): 358
- SPOT peptide array binding signal intensity (SpBzz1-D1): 146
- SPOT peptide array binding signal intensity (SpBzz1-D2): 0.5
- SPOT peptide array binding signal intensity (SpCyk3): 1
- SPOT peptide array binding signal intensity (SpHof1): ≤ 0
- SPOT peptide array binding signal intensity (SpHof1-2): ≤ 0
- SPOT peptide array binding signal intensity (SpHof1-3): 16
- SPOT peptide array binding signal intensity (SpHse1): 8.5
- SPOT peptide array binding signal intensity (SpLsb1): 959
- SPOT peptide array binding signal intensity (SpLsb4): 2930
- SPOT peptide array binding signal intensity (SpMyo1): 9.5
- SPOT peptide array binding signal intensity (SpNbp2): 6.5
- SPOT peptide array binding signal intensity (SpPex13): ≤ 0
- SPOT peptide array binding signal intensity (SpRvs167): 2560
- SPOT peptide array binding signal intensity (SpSla1-D1-D2): ≤ 0
- SPOT peptide array binding signal intensity (SpSla1-D3): ≤ 0

From the supplement of paper PMC4466140
